The target in assay [1] is Tyrosine-protein kinase Fer (Homo sapiens) (UniProt P16591). The settings on record: at 1 µM.
Assay [2] has as its target Tyrosine-protein kinase Fes/Fps (Homo sapiens) (UniProt P07332). The settings on record: at 0.1 µM.
For assay [3] the target is unchanged. The settings on record: at 1 µM.
Assay [4] deals with Fibroblast growth factor receptor 1 (Homo sapiens) (UniProt P11362). The settings on record: at 0.1 µM.
The target is the same in assay [5]. The settings on record: at 1 µM.
Assay [6] deals with Fibroblast growth factor receptor 2 (Homo sapiens) (UniProt P21802). The settings on record: at 0.1 µM.
For assay [7] the target is unchanged. The following applies: at 1 µM.
For assay [8], the target named is Fibroblast growth factor receptor 3 (Homo sapiens) (UniProt P22607). The following applies: at 0.1 µM.
For assay [9] the target is unchanged. The following applies: at 1 µM.
The target in assay [10] is Fibroblast growth factor receptor 4 (Homo sapiens) (UniProt P22455). The settings on record: at 0.1 µM.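 Further: values are mean percent inhibition of FGFR4.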

Values joined by “and” are separate entries in the source; they are usually repeats but may differ in a detail not shown here. Equal entries are not always repeated.

Chain of Fibroblast growth factor receptor 4 (Homo sapiens) (P22455 22-802 limits assumed): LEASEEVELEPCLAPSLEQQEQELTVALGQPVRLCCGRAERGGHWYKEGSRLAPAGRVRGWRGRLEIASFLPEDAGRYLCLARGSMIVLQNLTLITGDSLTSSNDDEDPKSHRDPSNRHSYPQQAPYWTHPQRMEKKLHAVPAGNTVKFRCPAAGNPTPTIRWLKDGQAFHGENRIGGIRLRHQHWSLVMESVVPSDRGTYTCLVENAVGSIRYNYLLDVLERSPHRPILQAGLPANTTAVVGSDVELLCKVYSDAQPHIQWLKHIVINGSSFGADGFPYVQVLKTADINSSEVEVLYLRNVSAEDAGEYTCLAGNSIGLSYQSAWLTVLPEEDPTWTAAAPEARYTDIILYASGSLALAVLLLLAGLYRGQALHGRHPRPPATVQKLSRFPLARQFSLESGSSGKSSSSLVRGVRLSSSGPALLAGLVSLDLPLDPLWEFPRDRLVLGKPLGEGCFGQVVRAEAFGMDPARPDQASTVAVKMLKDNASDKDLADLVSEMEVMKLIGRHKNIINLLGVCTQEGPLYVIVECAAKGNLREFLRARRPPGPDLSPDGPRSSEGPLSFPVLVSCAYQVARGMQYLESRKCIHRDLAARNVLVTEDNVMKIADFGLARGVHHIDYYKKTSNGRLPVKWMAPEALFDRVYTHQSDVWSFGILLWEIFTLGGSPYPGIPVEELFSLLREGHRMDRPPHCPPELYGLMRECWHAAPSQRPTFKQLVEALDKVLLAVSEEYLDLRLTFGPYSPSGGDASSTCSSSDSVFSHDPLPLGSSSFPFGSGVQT
Chain of Fibroblast growth factor receptor 2 (Homo sapiens) (P21802 22-821 limits assumed): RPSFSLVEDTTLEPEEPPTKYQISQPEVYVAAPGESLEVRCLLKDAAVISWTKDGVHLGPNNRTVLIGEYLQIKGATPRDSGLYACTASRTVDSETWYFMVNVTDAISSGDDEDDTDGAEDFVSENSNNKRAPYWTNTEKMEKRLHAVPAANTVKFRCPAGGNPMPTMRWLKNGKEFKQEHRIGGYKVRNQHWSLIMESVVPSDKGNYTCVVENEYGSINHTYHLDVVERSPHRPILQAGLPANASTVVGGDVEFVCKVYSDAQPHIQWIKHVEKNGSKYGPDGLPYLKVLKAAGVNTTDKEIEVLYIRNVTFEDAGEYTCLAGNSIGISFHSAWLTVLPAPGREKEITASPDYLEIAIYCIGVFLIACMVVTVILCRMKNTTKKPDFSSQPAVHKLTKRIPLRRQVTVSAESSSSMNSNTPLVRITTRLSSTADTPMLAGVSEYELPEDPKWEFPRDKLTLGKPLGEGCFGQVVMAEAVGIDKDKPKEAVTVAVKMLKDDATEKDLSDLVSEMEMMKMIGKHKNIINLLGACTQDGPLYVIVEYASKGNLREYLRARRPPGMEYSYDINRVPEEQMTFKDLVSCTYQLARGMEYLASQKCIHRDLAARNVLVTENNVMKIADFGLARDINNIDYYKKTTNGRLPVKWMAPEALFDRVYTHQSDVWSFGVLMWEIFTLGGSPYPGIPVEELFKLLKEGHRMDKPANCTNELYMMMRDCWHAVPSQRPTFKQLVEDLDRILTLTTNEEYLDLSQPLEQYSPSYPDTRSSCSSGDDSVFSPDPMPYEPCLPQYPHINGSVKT
Chain of Fibroblast growth factor receptor 3 (Homo sapiens) (P22607 23-806 limits assumed): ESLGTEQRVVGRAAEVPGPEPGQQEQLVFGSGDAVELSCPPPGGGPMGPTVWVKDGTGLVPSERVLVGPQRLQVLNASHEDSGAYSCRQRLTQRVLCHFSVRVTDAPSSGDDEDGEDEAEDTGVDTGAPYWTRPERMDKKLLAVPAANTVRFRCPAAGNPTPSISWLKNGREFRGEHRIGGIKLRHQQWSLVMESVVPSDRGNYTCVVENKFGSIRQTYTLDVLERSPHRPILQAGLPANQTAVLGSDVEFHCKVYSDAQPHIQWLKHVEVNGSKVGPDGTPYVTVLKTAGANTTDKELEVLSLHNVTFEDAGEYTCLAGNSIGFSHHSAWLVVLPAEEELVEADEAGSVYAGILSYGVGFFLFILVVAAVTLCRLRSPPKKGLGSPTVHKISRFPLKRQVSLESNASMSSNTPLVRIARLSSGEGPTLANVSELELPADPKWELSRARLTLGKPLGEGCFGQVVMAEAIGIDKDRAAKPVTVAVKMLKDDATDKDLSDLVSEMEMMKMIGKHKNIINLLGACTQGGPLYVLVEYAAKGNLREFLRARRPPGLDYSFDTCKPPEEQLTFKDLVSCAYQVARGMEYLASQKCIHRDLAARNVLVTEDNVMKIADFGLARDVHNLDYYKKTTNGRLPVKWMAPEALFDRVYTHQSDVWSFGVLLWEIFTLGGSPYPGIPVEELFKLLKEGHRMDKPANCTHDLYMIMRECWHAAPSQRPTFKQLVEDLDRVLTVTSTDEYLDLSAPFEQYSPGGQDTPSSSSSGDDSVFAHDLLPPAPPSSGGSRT
Chain of Tyrosine-protein kinase Fes/Fps (Homo sapiens) (P07332 whole entry): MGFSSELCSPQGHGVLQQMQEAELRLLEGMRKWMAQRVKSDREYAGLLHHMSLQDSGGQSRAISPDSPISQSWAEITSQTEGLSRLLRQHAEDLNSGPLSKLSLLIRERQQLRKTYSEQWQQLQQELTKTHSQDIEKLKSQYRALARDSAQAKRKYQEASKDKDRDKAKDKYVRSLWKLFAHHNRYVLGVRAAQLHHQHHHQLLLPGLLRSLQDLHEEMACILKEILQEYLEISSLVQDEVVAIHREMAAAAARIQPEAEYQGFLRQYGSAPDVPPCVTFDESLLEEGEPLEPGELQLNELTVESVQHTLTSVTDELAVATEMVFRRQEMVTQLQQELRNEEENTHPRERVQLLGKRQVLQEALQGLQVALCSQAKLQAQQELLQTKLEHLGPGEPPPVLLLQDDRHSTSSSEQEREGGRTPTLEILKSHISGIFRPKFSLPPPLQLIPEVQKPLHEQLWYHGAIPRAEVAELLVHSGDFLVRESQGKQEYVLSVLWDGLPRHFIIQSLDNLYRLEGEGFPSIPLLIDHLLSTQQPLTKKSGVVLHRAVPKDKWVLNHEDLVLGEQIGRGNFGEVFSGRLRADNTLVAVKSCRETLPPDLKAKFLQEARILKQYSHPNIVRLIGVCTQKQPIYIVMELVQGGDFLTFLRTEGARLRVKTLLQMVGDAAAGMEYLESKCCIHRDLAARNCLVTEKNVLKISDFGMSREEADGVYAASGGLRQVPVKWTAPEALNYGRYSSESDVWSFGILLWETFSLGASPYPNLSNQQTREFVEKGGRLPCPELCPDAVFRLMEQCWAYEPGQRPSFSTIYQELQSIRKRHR
Chain of Tyrosine-protein kinase Fer (Homo sapiens) (P16591 whole entry, looked up): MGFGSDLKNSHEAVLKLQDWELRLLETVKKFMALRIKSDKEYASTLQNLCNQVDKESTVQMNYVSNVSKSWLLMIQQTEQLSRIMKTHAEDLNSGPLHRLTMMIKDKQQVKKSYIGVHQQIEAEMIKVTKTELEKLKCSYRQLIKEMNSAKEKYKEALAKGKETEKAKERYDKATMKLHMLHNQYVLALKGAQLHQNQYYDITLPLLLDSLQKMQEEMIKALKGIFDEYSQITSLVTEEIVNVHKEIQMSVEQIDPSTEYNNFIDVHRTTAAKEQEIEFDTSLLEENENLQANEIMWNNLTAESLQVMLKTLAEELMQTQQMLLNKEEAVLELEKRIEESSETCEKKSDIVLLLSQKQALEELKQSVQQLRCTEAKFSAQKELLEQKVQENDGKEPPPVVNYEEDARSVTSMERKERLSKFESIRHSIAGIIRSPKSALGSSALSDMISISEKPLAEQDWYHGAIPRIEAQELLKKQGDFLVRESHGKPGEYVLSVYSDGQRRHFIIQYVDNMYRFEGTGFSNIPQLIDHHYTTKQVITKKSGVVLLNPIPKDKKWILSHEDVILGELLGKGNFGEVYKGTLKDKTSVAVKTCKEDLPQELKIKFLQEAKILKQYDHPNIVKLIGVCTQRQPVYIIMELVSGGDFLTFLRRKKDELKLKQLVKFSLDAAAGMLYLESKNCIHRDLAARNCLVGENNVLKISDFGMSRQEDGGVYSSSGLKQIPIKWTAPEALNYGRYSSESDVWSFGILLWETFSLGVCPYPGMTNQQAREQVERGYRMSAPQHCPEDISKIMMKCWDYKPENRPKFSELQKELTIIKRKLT
Chain of Fibroblast growth factor receptor 1 (Homo sapiens) (P11362 22-822 limits assumed): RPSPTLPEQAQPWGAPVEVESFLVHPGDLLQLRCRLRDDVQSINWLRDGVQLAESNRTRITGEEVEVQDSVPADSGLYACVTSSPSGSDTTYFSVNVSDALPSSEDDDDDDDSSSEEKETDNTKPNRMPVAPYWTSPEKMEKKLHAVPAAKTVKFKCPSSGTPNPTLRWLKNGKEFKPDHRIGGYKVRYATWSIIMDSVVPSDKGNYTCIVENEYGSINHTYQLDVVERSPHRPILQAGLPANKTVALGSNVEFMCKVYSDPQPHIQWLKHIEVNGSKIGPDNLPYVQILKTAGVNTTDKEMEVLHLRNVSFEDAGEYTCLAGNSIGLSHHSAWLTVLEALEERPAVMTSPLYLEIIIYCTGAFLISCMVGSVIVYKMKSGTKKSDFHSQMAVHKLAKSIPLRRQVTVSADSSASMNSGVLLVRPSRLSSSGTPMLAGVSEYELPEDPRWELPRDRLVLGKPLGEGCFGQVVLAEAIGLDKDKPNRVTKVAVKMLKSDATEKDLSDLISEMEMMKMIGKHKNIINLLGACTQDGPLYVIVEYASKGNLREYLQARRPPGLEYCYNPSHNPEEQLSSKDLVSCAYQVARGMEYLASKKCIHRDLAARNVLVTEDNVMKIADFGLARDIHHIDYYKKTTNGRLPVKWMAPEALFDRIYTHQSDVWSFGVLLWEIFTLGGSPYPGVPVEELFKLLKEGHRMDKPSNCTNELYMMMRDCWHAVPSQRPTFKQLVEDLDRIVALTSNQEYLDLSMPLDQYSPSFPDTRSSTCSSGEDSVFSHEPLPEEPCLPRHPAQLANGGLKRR

A word on the inhibition: it is the drop in the measured response relative to a control, in per cent. As for `CNC(=O)c1cncc(/C=C/c2ccccc2C)c1`, the inhibition was determined as 4.88% in assay [1]; 2.38% in assay [2]; 1.6% in [3]; 4.11% in assay [4]; 3.14% in [5]; 2.42% in assay [6]. Further, the inhibition was found to be 4.95% in assay [7], 6.04% in assay [8], 4.39% in [9] and 0.55% in assay [10].
Consider `c1cnn2ncc(-c3ccnc(NCCCN4CCOCC4)n3)c2c1`, for which the inhibition turned out to be 1.85% in assay [1]; 2.2% in [2]; 5.72% in [3]; 1.29% in [4]; 2.22% in assay [5]; 1% in assay [6]. The inhibition in assay [7] was 3.87%; in assay [8] it was 3.61%; in assay [9], 1.83%; in assay [10], -0.18%.
Take `CS(=O)(=O)CCNCc1ccc(-c2ccc3ncnc(Nc4ccc(OCc5ccccc5)cc4)c3c2)o1`: the inhibition is 0.38% in [1]; 3.93% in assay [2]; 3.54% in assay [3]; 6.5% in [4]; 3.85% in assay [5]; 3.26% in assay [6]. The inhibition in assay [7] is 4.3%; in assay [8], 4.56%; in assay [9], 3.89%; in [10], 1.63%.
On to `CS(=O)(=O)Nc1ccc(-c2ccc3c(NC(=O)C4CC4)n[nH]c3c2)cc1`, for which the inhibition was 11.5% in assay [1]; 2.68% in [2]; 4.38% in assay [3]; 6.04% in [4]; 6.36% in assay [5]; 3.37% in assay [6]. In addition, the inhibition in assay [7] is 8.17%; in assay [8], 6.11%; in assay [9], 5.97%; in [10] it was -2.39%.
Turning to `CN(C)CCNC(=O)Nc1ccc(N(C)c2ccnc(Nc3ccc(CS(C)(=O)=O)cc3)n2)cc1`, the inhibition in [1] worked out at 12.4%; in assay [2] it was 3.36%; in [3] it was 6.7%; in [4] it was 27.9%; in assay [5], 9.1%; in [6] it was 5.38%. The inhibition in [7] was determined as 8.82%; in assay [8], 6.17%; in assay [9] it was 5.98%; in assay [10], 1.63%.
For `O=C1Nc2ccccc2/C1=C1\CCc2cc(O)ccc21`, the inhibition in assay [1] is 22.1%; in assay [2] it was 4.19%; in [3], 6.81%; in [4], 8.16%; in [5], 23.5%; in [6] it was 9.87%. The inhibition in assay [7] is 31.3%; in assay [8], 10.3%; in [9], 30.9%; in assay [10], -1.94%.
As to `CS(=O)(=O)CCNCc1ccoc1-c1ccc2ncnc(Nc3ccc(OCc4ccccc4)cc3)c2c1`, the inhibition in assay [1] was 1.52%; in assay [2], 1.6%; in assay [3], 0.27%; in [4], -2.87%; in assay [5], 2.44%; in [6], -0.37%. The inhibition in assay [7] was 2.62%; in assay [8], 2.09%; in assay [9], 3.53%; in assay [10], 0.96%.
`CC(C)c1ccc(-c2cc(-c3c[nH]nc3-c3ccccn3)ccn2)cc1`: the inhibition in assay [1] is 2.58%; in assay [2], 0.8%; in assay [3] it was 1.23%; in assay [4], 6.6%; in [5], 1.8%; in [6], -0.22%. Moreover, the inhibition in [7] was 3.83%; in [8] it was 3.55%; in [9], 1.81%; in [10], 0.39%.
In the case of `COc1cccc(Nc2nccc(-c3cnn4ncccc34)n2)c1`, the inhibition was 48% in [1]; 8.87% in assay [2]; 50.3% in assay [3]; -2.04% in assay [4]; 4.55% in [5]; 1.68% in [6]. Moreover, the inhibition in assay [7] is 16.6%; in [8] it was 0.93%; in assay [9] it was 10.9%; in assay [10], 1.56%.
Regarding `O=C(O[C@H]1CN[C@H](C#Cc2cc3ncnc(Nc4ccc5c(ccn5Cc5cc(F)ccc5F)c4)c3s2)C1)N1CCOCC1`, the inhibition is 5.55% in assay [1]; 3.3% in [2]; 3.52% in assay [3]; -0.06% in [4]; 2.23% in [5]; 3.95% in assay [6]. For the same compound, the inhibition is 4.22% in [7], 5.33% in [8], 3.1% in [9] and -1.92% in assay [10].
In the case of `NS(=O)(=O)c1cccc(N/C=C2\C(=O)Nc3ccccc32)c1`, the inhibition in assay [1] was 6.18%; in [2], 3.03%; in assay [3], 3.46%; in [4], 5.1%; in [5] it was 8.92%; in [6], 7.77%. Moreover, the inhibition in assay [7] was 26.9%; in [8], 8.3%; in assay [9], 21%; in assay [10], -4.72%.
With `Nc1nccc(-c2c(-c3ccc(F)cc3)ncn2C2CCNCC2)n1`, the inhibition in [1] was -1.75% and 3.19%; in assay [2] it was -3.81% and -0.12%; in assay [3], -3.68% and -0.18%; in [4], -5.66% and -0.16%; in [5], -4.83% and 1.62%; in assay [6], -3.3% and 0.04%. Further, the inhibition in assay [7] is -3.58% and 1.03%; in assay [8] it was -3.25% and 3.33%; in assay [9], -1.53% and 2.36%; in [10] it was -0.08% and 3.95%.
With `CS(=O)(=O)Nc1ccc(-c2cc(-c3ccccc3)cc(C(N)=O)c2N)cc1`, the inhibition in assay [1] amounted to 1.1%; in assay [2], 1.07%; in assay [3], 1.64%; in [4] it was 0.45%; in assay [5] it was 3.2%; in assay [6] it was 1.73%. In addition, the inhibition in [7] is 4.95%; in assay [8], -0.12%; in [9], 8.3%; in [10] it was 0.07%.
For `COc1ccc(-c2nn3ncccc3c2-c2ccnc(Nc3ccc(F)c(F)c3)n2)cc1`, the inhibition in assay [1] stood at 7.64%; in assay [2], 2.66%; in assay [3] it was 2.57%; in assay [4] it was 4.92%; in assay [5], 0.84%; in [6], 5.14%. In addition, the inhibition is 7.4% in [7], 5.17% in assay [8], 7.65% in assay [9] and 1.42% in assay [10].
`COc1c(C(N)=O)cc(-c2ccc(Cl)cc2)cc1-c1ccc(S(N)(=O)=O)cc1`: the inhibition in assay [1] was 5.66%; in [2] it was 3.78%; in [3], 5.26%; in [4] it was 7.12%; in [5] it was 7.58%; in [6], 5.92%. The inhibition in assay [7] is 5.85%; in [8], 5.11%; in assay [9] it was 6.87%; in assay [10], 4.18%.

The values above are taken from ChEMBL document CHEMBL1961873, “Compounds: GSK PKIS; Assays: Nanosyn kinase panel” (2012).
